A selection: hits, their analogues and other compounds. The true share with any hit is near 0.71%.
RGS12 GoLoco inh: RGS12 GoLoco-Gai1 interaction inhibition; actives 0.44% (n = 230,000); AID 880; Potency, µM (doses to about 61.6 µM), for the others: top-dose activity, negative = inhibition, usual class: inhibitors; Gai1:RGS12 GoLoco peptide FP, rhodamine, 10 min; active = well fitted inhibition curve with a large enough effect, not every such curve was filed as active; inactive = no such curve, though single readings can be large or run the other way; note: % is set by controls: 0 for no effect and ±100 for the full control effect; nearly all actives have a fitted effect of over 30% in size
Target sequence (P63096 whole entry, looked up): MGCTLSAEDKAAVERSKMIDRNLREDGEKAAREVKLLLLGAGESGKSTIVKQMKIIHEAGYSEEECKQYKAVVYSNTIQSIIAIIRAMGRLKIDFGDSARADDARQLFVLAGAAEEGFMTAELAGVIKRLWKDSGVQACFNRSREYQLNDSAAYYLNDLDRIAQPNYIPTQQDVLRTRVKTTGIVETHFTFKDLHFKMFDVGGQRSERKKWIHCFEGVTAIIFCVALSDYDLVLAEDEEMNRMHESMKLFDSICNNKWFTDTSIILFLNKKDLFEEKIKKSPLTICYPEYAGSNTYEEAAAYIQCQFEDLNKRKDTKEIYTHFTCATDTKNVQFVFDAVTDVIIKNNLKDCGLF
TRb SRC2 PPI: TRbeta-SRC2 interaction inhibition. AID 1469. P10828. Potency, µM (top dose mostly 106 µM), for inactives: at the top dose activity change, negative = inhibition, most hits filed as inhibitors. TRbeta-SRC2 peptide binding, fluorescence polarization; receptor liganded with 1 µM T3. actives 0.065% (n = 280,000);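 note: plate controls were bound peptide for no effect and peptide without receptor for full effect; nearly all actives have a fitted effect of over 50% in size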
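Decrease in fluorescence polarization of 20 nM Texas Red SRC2 coactivator peptide flagged inhibition of its binding to 0.6 uM TRb LBD; 1 uM T3 included, incubation 5 hr, ex 555/em 632 nm.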
TexasRed fluor: alters Texas Red total fluorescence, flagging assay interference. TRb/SRC2 Texas Red total fluorescence interference. Potency, µM (titrated, usually from 106 µM), for the others: at the top dose fluorescence change, negative = quenching. actives 0.29% (n = 280,000); active = well fitted curve in either direction with a large enough effect; inconclusive = small, poorly fitted or top-dose-only effect; note: % is set by controls: 0 for no effect and ±100 for the full control effect
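Flags fluorescent or light-absorbing compounds by total fluorescence, S + 2P, at 555 nm excitation and 632 nm emission. Mixture: 20 nM Texas Red SRC2 peptide, 0.6 uM human TRb LBD, 1 uM T3, 5% DMSO; compound exposure 5 h at ambient temperature.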
BLM helicase inh: Bloom syndrome helicase (human) inhibition; actives 0.2% (n = 350,000); AID 2528; recombinant BLM DNA unwinding, fluorescence dequenching; Potency, µM (doses to about 56.1 µM), without a hit: at the highest dose activity change, negative = inhibition, actives largely listed as inhibitors; P54132;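 note: plate controls were vehicle for no effect and no enzyme for full effect; nearly all actives have a fitted effect of over 35% in size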
ERG-DNA inh: inhibitors of human ERG Ets domain-DNA interaction; P11308; fluorescence polarization, His-ERG Ets domain / labelled DNA; Potency, µM (top dose mostly 76.9 µM), inactives show top-dose FP activity, negative = inhibition, usual class: inhibitors; actives 0.028% (n = 370,000); active = well fitted inhibition curve with a large enough effect in the polarisation, with a control signal flat; inconclusive = small, poorly fitted or top-dose-only effect, or effect the other way, or a change in a side signal; inactive = no such curve, though single readings can be large or run the other way; the % refers to the polarisation;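 note: polarization taken with two DNA probes labelled with fluorescein and Texas red; % of control where 0% means no effect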
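His-tagged ERG Ets domain (1 uM in the protein solution; 300mM KCl, 50mM Tris-HCl, 1mM EDTA, 1mM DTT, pH 7.5) received compound, then a probe mix of 5 nM fluorescein-DNA and 100nM Texas-615-DNA. Fluorescence polarization was read for both dyes.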
RECQ1 helicase: blocks DNA unwinding by human RECQ1; Potency, µM (highest dose often 57.3 µM), for the others: top-dose activity, negative = inhibition, actives largely listed as inhibitors; AID 2549; RECQ1 DNA unwinding, red fluorescence kinetic read; actives 0.54% (n = 240,000); P46063;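 note: plate controls were vehicle for no effect and no enzyme for full effect; nearly all actives have a fitted effect of over 30% in size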
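50 nM RECQ1T1 preincubated 15 min with compound in Tris pH 8.0 buffer with MgCl2, DTT, Tween-20 and 2.5 ug/ml poly(dI-dC); started with 200 nM TAMRA/BHQ-2 forked duplex and 2 mM ATP. Unwinding read as fluorescence (525/598 nm), two reads 2 h apart.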
Starred values were filed as active, the others as inactive; i = inactive; ? = inconclusive; / = no result given; [ ] = another dose, or the depositor's remark. Unless noted, calls come from the whole dose curve; as a rule, active = well fitted curve in the direction sought with a large enough effect; inconclusive = small, poorly fitted or top-dose-only effect, or another doubt; inactive = no such curve, though single readings can be large; an effect the other way counts as inactive or inconclusive. Potency is the fitted concentration of half-maximal effect.

SMILES	RGS12 GoLoco inh	TRb SRC2 PPI	TexasRed fluor	BLM helicase inh	ERG-DNA inh	RECQ1 helicase
O=S(=O)(Nc1c(S(=O)(=O)c2ccccc2)c2nc3ccccc3nc2n1C1CCCCC1)c1ccccc1	-3%	?	-1%	10µM*	/	-10%
COc1ccc(-c2cc(C3C4C=CCC(C)C4C(=O)N3Cc3ccccc3)ccc2F)cc1 (configuration not stated)	/	-4%	-4%	-7%	/	i
CN(C)c1ccc(/C=C(/C(=O)c2ccc(Cl)cc2Cl)n2cncn2)cc1	43%	-9%	31623µM*[quencher]	-2%	/	-13%
C[C@@H](O)[C@@H]1C(=O)N2C(C(=O)O)=C([C@H]3CCCO3)S[C@H]12	/	/	/	-2%	/	/
COc1cc(N=C2C(=O)N3c4c(cccc42)C(C)=CC3(C)C)cc(OC)c1	0%	3%	-1%	-1%	-2%	-8%
COCCn1c(=O)c(-c2cn(C)c3ccccc23)nc2cnc(Oc3ccccc3)nc21	12%	/	/	-3%	/	-10%
Cc1ccccc1-c1nccc(NCCN2CCOCC2)n1	2%	/	/	4%	/	i
CCn1cc2nc(SCC(=O)Nc3ccc(OC)c(OC)c3)n(Cc3ccc(OC)cc3)c(=O)c2n1	/	/	/	-10%	27%	/
O=C1c2ccccc2C(=O)N1c1ccc(Cc2ccc(N3C(=O)c4ccccc4C3=O)cc2)cc1	5%[14.2 µM]	/	/	/	/	/
CCCCCCCCCCCCCCCC(=O)OC(C)C	0%	7%[201 µM]	-2%[201 µM]	-9%	/	/
Cc1cccc(S(=O)(=O)c2cn(C)c3cc(N4CCN(c5ccccc5)CC4)c(F)cc3c2=O)c1	/	?	56µM*[quencher]	2%	8%	/
COCc1cc(C)nc(SCC(=O)c2ccc(O)c(O)c2)c1C#N	-3%	5%	-1%	-4%	/	25µM*
Cc1cc(C)nc(SCc2ccc(C(=O)N/N=C3\CCCC(=O)C3)cc2)n1	11%	2%	-1%	-8%	-4%	22µM*
CCc1oc(C(=O)O)cc1COC	-4%	11%	1%	3%	-13%	-13%
CCOc1cc(CNc2ccc(O)cc2)cc(Br)c1OCc1ccccc1F	-23%	32µM*	?	?	-26%	-15%
CC(=O)OC1CC(OC(C)=O)[C@]2(C)C(CC(=O)[C@]3(C)C2CC[C@@]2(C)C(c4ccoc4)OC(=O)C4O[C@@]423)C1(C)C (some centres not stated)	22µM*	-1%	1%	-8%	/	4%
COc1ccc(OC)c(CNC(=O)C2CCN(c3ncnc4c3nc3n4CCCCC3)CC2)c1	/	1%	9%	0%	3%	/
O=C1c2sc3nc4n(c(=O)c3c2CCC1Br)CCCCC4 (configuration not stated)	3.2µM*	-13%	-2%	25µM*	0%	-12%
CCOC(=O)CCN1C(=O)[C@H]2[C@H]3[C@H](O)[C@H](O)C/C(=N/NC(=O)OCC)[C@H]3CC[C@@H]2C1=O	/	5%[11.2 µM]	2%[11.2 µM]	5%[12.4 µM]	/	7%[11.5 µM]
